Data: the supplement of paper PMC3334620
Over roughly 33,000 sequences, “E-score (-0.5 to 0.5)” has its median near -8e-05; the highest 2% begin near 0.23. The list comes from a sample in which the highest values are over-represented; it also holds similar and randomly drawn sequences.

Biological target: T1, Nrg2 (UniProt P38082)
T1 sequence: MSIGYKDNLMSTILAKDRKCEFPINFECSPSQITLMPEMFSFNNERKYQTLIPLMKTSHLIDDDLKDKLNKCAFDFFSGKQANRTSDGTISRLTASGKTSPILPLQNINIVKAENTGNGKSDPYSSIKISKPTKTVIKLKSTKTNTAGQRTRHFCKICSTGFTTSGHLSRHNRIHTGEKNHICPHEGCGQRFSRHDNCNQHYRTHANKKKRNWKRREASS
Assay: PBM E-score (8-mer binding enrichment) (E-score (-0.5 to 0.5)); higher = stronger / more preferred TF binding
Details: protein concentration: 100 nM; construct: GST-full length
Protocol: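 Universal 'all 10-mer' protein binding microarrays (Agilent AMADID 015681) probed with GST-tagged S. cerevisiae TFs (full-length or DBD) made by in vitro transcription/translation (PURExpress), about 100-200 nM. Bound TF was detected with fluorescent anti-GST. Each ungapped 8-mer (which stands for itself and its reverse complement) is scored by the PBM enrichment score (E-score), a modified Wilcoxon-Mann-Whitney statistic from -0.5 to +0.5, computed with the Universal PBM Analysis Suite. Scale: above 0.35 generally sequence-specific binding.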

| Sequence | PBM E-score |
| --- | --- |
| CTATGACA | -0.012 |
| TAGGGATA | 0.134 |
| CAGGACTG | -0.241 |
| ACTTGAGC | -0.295 |
| CATCTCAA | -0.0442 |
| CATCGCGC | 0.0459 |
| AAAACTAA | 0.234 |
| AACTTATG | -0.0218 |
| GATCCGAA | 0.243 |
| AAGACGTG | -0.0832 |
| AATCCCCT | 0.0153 |
| GATGCGGC | -0.094 |
| TGGATAAA | 0.0491 |
| GAAAAGTC | -0.0781 |
| CCCAGGGA | 0.124 |
| AAATTTCC | 0.113 |
| CTGGCCTA | -0.0943 |
| ATTAACAA | 0.179 |
| GGGTCTCA | 0.0513 |
| ACTCATAT | -0.028 |
| ACAAGATA | 0.103 |
| CGTTTCAC | -0.00605 |
| CACCGCAG | 0.0838 |
| TAGCAACA | 0.135 |
| CGACATCA | 0.0768 |

| Sequence | PBM E-score |
| --- | --- |
| CCCGCGCG | 0.178 |
| AGGCGGGG | 0.0214 |
| CAGTCACA | -0.0678 |
| GTCCCGTA | -0.111 |
| CGGGTCCC | -0.125 |
| GGATAAAC | 0.133 |
| ATTGATTC | 0.244 |
| GTGAGCAA | -0.0485 |
| CTTATTCA | -0.00255 |
| AGCGATCG | 0.24 |
| AGGTTTCC | -0.0376 |
| CCAGGGTA | 0.304 |
| GAACTGCA | 0.0913 |
| CAATTATA | 0.0143 |
| CAAAAAAC | 0.079 |
| GGAAATGA | 0.25 |
| AGTGAAGC | 0.054 |
| CAGATGGC | -0.107 |
| CATCGAGG | 0.0813 |
| AACTACTG | 0.0512 |
| ACTAATCT | 0.00502 |
| GAGACCAA | 0.241 |
| GACGCTAC | -0.0645 |
| GAACGCTC | -0.107 |
| CTTGCAAG | 0.181 |

| Sequence | PBM E-score |
| --- | --- |
| ACCTACAT | 0.00858 |
| AAATTCGT | 0.235 |
| ATCCTTGC | -0.0413 |
| CTCTATAC | -0.0911 |
| ATCCCTGA | 0.256 |
| GATTTCGA | 0.00717 |
| GCTAGCAA | -0.0969 |
| GTAACCAA | 0.0617 |
| GCCTGAGC | -0.213 |
| ACCCTGGG | 0.328 |
| TCATAAAA | -0.032 |
| CGGAGATA | 0.0572 |
| AACAATAT | 0.266 |
| AGCGCGCT | 0.187 |
| ATAATCAG | 0.0745 |
| CTAAAAGA | -0.198 |
| GGCCCTGA | 0.24 |
| AAGGCGGG | -0.208 |
| CTATCTCC | 0.0511 |
| GTCTTGCA | 0.0101 |
| AGATACAC | 0.244 |
| ATACAGGC | -0.0144 |
| ACTCAATC | 0.0391 |
| AGGGGTCC | 0.316 |
| TGACGGAA | -0.00402 |

| Sequence | PBM E-score |
| --- | --- |
| GAGGGACA | 0.0412 |
| CAGCGCCG | -0.09 |
| AAGAGATT | 0.00595 |
| CGGTCGAC | -0.0395 |
| ATATCTCG | 0.0423 |
| CACAATAC | 0.173 |
| CACGATAC | -0.129 |
| CGTCACAA | 0.0516 |
| TAATATCA | 0.0975 |
| ATCTCGCC | 0.0341 |
| GGTGAATA | 0.104 |
| AGGGGTAG | -0.0372 |
| GTCCCCAC | -0.178 |
| CATTTCGC | 0.184 |
| ATTAAAAT | 0.174 |
| CTCCAACA | 0.0834 |
| GATACCTA | 0.256 |
| CGAGCCCC | -0.154 |
| CATGGGCA | 0.0918 |
| CATTTTCC | 0.0879 |
| GAATTTCC | 0.252 |
| CGCAAAAA | 0.141 |
| AATGAAGA | 0.14 |
| CCATTCAC | 0.0939 |
| CCCTGCAA | 0.162 |

| Sequence | PBM E-score |
| --- | --- |
| ATAGGTTA | -0.00463 |
| CTCGATAC | 0.245 |
| CTGCTTTA | 0.23 |
| CGGGATGC | -0.163 |
| AAATTGTT | 0.0684 |
| ACGAACCC | -0.00702 |
| CAGGGTTA | 0.0393 |
| GATAAAAA | -0.00426 |
| CATGTTGA | 0.258 |
| GAGTCTCC | -0.178 |
| CAATTATG | 0.0379 |
| AACAAACA | 0.22 |
| ACCTCCCG | -0.177 |
| GAGGGATA | -0.145 |
| ACCTACGG | -0.376 |
| CTTAATGA | 0.0652 |
| CAGTATTA | 0.244 |
| GGTCTAGA | -0.109 |
| AAGATTCA | 0.0877 |
| ATTTCCAC | 0.255 |
| CTCGATCC | -0.0858 |
| GTCCATGA | -0.237 |
| ATTCAGGA | 0.117 |
| ACCGCAGA | -0.0429 |
| GAGACGAA | -0.0342 |

| Sequence | PBM E-score |
| --- | --- |
| AATGGGGA | 0.0109 |
| CAGACGAC | -0.0246 |
| CTCAGGGC | 0.157 |
| CTATTCAA | 0.0974 |
| AGTATGAT | 0.223 |
| CGTATTTA | 0.248 |
| CATTAGTA | 0.112 |
| AAAGCCCG | -0.147 |
| ACGGACCG | -0.252 |
| AGACCCTG | 0.431 |
| CGAGACCG | -0.0751 |
| AACTACAT | -0.038 |
| CCCTGAGA | 0.235 |
| AGCCTACG | 0.0365 |
| CTATTATA | 0.0933 |
| CCAATACC | 0.0351 |
| AAGTGAGC | -0.0445 |
| AATAATTA | 0.286 |
| CCAGGGTC | 0.392 |
| GCGGTCCA | -0.159 |
| TACCCCAA | 0.247 |
| ATATTCAA | 0.244 |
| GATCGCGA | 0.168 |
| CGGGTGCA | -0.0669 |
| AACCTCCT | -0.264 |

| Sequence | PBM E-score |
| --- | --- |
| ATCATTTA | 0.0968 |
| GCCCAAGC | 0.106 |
| CCCGGAGA | -0.138 |
| ATACAAAA | 0.218 |
| AAAGTTGT | 0.297 |
| ATATTGCA | 0.113 |
| GATTCGAA | 0.256 |
| CGTCGCGA | 0.143 |
| TATCGAAA | 0.255 |
| ACCCAGGG | 0.0967 |
| ATTAATCA | 0.171 |
| AGATGGTA | 0.0502 |
| ACGGATTG | 0.168 |
| AGAGCGCT | 0.0785 |
| AATCGCGC | 0.23 |
| AATAATAA | 0.0987 |
| AGGCGCCG | -0.0298 |
| CAATTGCA | -0.0952 |
| ACCATCAC | -0.0188 |
| CCTAATCG | 0.16 |
| CAGTGAAC | 0.248 |
| CGTGAAGA | -0.0995 |
| TCCGTACA | 0.146 |
